The text below walks through data of PubChem BioAssay AID368 (University of Pittsburgh Molecular Library Screening Center, 2006).

The campaign covered roughly 65,000 compounds. About 85 (0.1%) were called active. The list comes from a sample in which actives are over-represented; it also holds similar structures and randomly drawn compounds. Unmarked numbers belong to inactive results. No stated cut-off is given here; in the data, active means inhibition above about 50%; inactive means the rest.

The assay deals with M-phase inducer phosphatase 2 (Homo sapiens) (UniProt P30305). Description: human Cdc25B tyrosine phosphatase blockers – biochemical, OMFP fluorescence, catalytic domain, primary screen (AID 368). The conditions noted are these: recombinant Cdc25B, OMFP fluorescence Ex485/Em525; active compounds read high;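 compounds tested at 10 µM final in the well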.
Sequence of M-phase inducer phosphatase 2 (Homo sapiens) (P30305 whole entry, looked up, the tested form may be a part): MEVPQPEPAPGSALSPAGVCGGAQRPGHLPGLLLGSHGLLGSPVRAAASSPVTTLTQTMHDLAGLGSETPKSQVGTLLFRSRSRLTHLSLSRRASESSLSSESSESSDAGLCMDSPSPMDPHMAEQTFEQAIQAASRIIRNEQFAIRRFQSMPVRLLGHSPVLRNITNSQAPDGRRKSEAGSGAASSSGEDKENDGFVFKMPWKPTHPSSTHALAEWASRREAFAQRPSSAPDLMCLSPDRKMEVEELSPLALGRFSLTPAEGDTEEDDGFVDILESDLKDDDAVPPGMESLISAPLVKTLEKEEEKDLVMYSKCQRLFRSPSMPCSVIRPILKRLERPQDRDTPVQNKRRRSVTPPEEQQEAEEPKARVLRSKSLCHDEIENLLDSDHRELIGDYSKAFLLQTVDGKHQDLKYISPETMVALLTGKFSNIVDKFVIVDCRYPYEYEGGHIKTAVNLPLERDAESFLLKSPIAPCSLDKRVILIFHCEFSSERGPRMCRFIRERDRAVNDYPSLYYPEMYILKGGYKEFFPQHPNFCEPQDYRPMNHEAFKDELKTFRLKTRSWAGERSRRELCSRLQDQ
As to `COc1ccccc1C1/C(=C(/O)c2ccc(OC(C)C)cc2)C(=O)C(=O)N1c1cc(C)on1` (stereo not given), the inhibition was 22%.
Turning to `O=C(NC1CC2CCCC(C1)N2C(=O)N1CCCCC1)C1CCCCC1` (stereo not given), the inhibition is 0.205%.
Then `Cc1ncc(CC(=O)n2cc(C(=O)c3cc(Cl)ccc3O)cn2)s1`, with -7.5%; and `CCOC(=O)Cn1c(N)c(C(=O)OC)sc1=S`, with -11%; and `CCCOc1ccc(C2C(C(=O)c3ccc(C)o3)=C(O)C(=O)N2CCCn2ccnc2)cc1` (stereo not given), with -1.79%.
As for `Cc1ccc2c(C(=O)CN3CCCC3)c(C)[nH]c2c1`, the figure is -0.2%; as for `O=C(Nc1ccc(F)cc1)c1cccnc1N1CCOCC1`, 0.374%; as for `Fc1ccccc1CCNc1nnnn1-c1ccccc1`, 0.973%.
With `COC(=O)c1ccc(NC(=O)CSc2nnc(CNc3ccc(OC)cc3)n2C)cc1`, the inhibition is -15.2%.
As for `CC(=O)Nc1ccn(Cc2c(F)cccc2Cl)n1`, the figure is -13%; as for `COc1cc(-c2noc(C3CCCN(S(=O)(=O)c4cccc(Cl)c4)C3)n2)cc(OC)c1OC` (stereo not given), 3.35%.
As for `CC1CCCC(C)N1C(=O)CN1CCN(c2nc(-c3ccc(F)cc3)cs2)CC1` (stereo not given), the figure is -8.69%.
As for `Cc1ccc(N)cc1-n1c(C)ccc1C`, the figure is 1.36%; as for `O=C(Nc1cccc(NC(=O)N2CCN(c3ccccc3)CC2)c1)N1CCN(c2ccccc2)CC1`, 76.4% (active); as for `CCn1c(SCC(=O)Nc2ccccc2F)nc2c(c1=O)SC(C)C2` (stereo not given), -15.6%.
Turning to `Cc1ccc(NC(=O)CN2CCC3(O)CCCCC3C2c2ccc3c(c2)OCO3)c(C)c1` (stereo not given), the inhibition is 5.36%.
As for `Cc1csc(NC(=O)NC2(C(F)(F)F)Oc3ccccc3O2)n1`, the inhibition is -7.31%.
Regarding `O=C(c1ccccc1)c1ccc2nc(N3CCCCC3)c3nncn3c2c1`, the inhibition is -11.8%.
Take `Cc1noc(/C=C/N(C)C)c1S(=O)(=O)N1CCCC(C(=O)NCc2ccco2)C1` (stereo not given): the inhibition was -8.56%.
As to `CC(C)(C)Oc1ncc(Br)c(OC(C)(C)C)n1`, the inhibition was -14.4%.
In the case of `O=C(Nc1nc2cc3c(cc2s1)OCCO3)c1cccc(S(=O)(=O)N2CCOCC2)c1`, the inhibition is -3.84%.
As for `COc1ccc(OC)c(C2N(c3ccccn3)C(=O)C3CCCN32)c1` (stereo not given), the figure is 6.93%; as for `CCOC(=O)N1CCN(CC(=O)c2c(C)[nH]c3ccccc23)CC1`, 60% (active); as for `CCOC(=O)N1CCN(CC(=O)n2c(C)c(C)c3ccccc32)CC1`, -1.72%.
Then `Cc1cc(C(F)(F)F)nn1-c1nc(-c2ccco2)cc(C(F)(F)F)n1`, with -12.3%; and `CCC1SC2=NCCN2C1(O)c1ccc(Cl)cc1` (stereo not given), with 1.15%.
Then `COCCNC(=O)CSc1nc2c(n1-c1ccccc1)CCCC2`, with -0.327%; and `CCOC(=O)N1CCN(C(=O)CSc2ccc(Cl)cc2)CC1`, with 3.41%; and `CC1(C)CC(=O)C=C(NCCCNC2CCCCC2)C1`, with -12.2%.
As to `CC(C)OC(=O)c1sc2nc3c(cc2c1N)C(=O)CCC3`, the inhibition was 15.7%.
Consider `C/C(=C(\C#N)C(=O)NCCCN1CCOCC1)N(C)C`, for which the inhibition is -7.37%.
Turning to `COc1ccc(C(=O)N2CCC(C(=O)Nc3cccc(C)c3)CC2)cc1OC`, the inhibition was -5.03%.
For `O=c1cc(CSc2ccc(Cl)cc2)nc(N2CCOCC2)[nH]1`, the inhibition was 7.35%.
Then `CCOc1ccc(CCNC(=O)C(CC)n2nc(C)n3c(cc4sccc43)c2=O)cc1OCC` (stereo not given), with -12.3%; and `CCOC(=O)N1CCC(NC(=O)CN2C(=O)COc3ccc(C(C)(C)C)cc32)CC1`, with -4.53%.
Turning to `Cc1ccc(S(=O)(=O)N2CCC(C(=O)OCC(=O)N3CC(=O)Nc4ccccc43)CC2)cc1`, the inhibition is -6.66%.
With `Cc1ccsc1C(C(=O)NC1CCCCC1)N(C(=O)Cc1cccs1)C1CC1` (stereo not given), the inhibition is 4.04%.
On to `Cc1cc(Cl)c(S(=O)(=O)NCc2cccnc2)cc1OCC(N)=O`, for which the inhibition was -3.27%.
As to `NC(=O)CSC1=Nc2ccccc2C2=NC(CCC(=O)NCc3ccc(F)cc3)C(=O)N12` (stereo not given), the inhibition is -3.7%.
Regarding `CCCOc1ccc(CN(CCO)CCO)cc1C(=O)OC`, the inhibition was 1.99%.
Then `N#Cc1ccc(COC(=O)Cn2nnc(-c3ccccc3)n2)cc1`, with -19.8%.
`CC(=O)Nc1ccc(NS(=O)(=O)c2cc(C)sc2C)cc1`: the inhibition was 7.75%.
Turning to `CCn1c(SCC(=O)Nc2cccc(F)c2)nnc1-c1cc2cc(Br)ccc2o1`, the inhibition is -5.35%.
As to `CCCCSc1nnc(-c2ccc(C)cc2)o1`, the inhibition was -7.53%.
Regarding `COCCNC(=O)C(c1ccc(C)o1)N(Cc1cccs1)C(=O)c1snc(C(N)=O)c1N` (stereo not given), the inhibition was -5.11%.
As for `COc1ccc(-c2nnn(CC(=O)N(CCO)C(C(=O)NC3CCCC3)c3ccc(F)cc3)n2)cc1` (stereo not given), the figure is -0.846%; as for `Cc1ccc2c(CSc3nncs3)cc(=O)oc2c1`, -6.44%.
As for `Cc1nnc(SCC(=O)NCCOc2ccc(Cl)cc2)n1-c1ccccc1`, the figure is -10.1%; as for `CCCOP(=O)(c1ccc(N(C)C)cc1)C(O)c1cc(OC)c(OC)c(OC)c1` (stereo not given), -0.929%.
Then `CC1(C)C(=O)Nc2ccccc2N1C(=O)COC(=O)Cn1cnc2ccccc2c1=O`, with -9.58%; and `COc1cc(-c2nc(S(=O)(=O)c3ccc(Cl)cc3)c(N(C)C)o2)cc(OC)c1OC`, with -3.74%; and `CC(C)c1ccc(N2CC(C(=O)Nc3nccs3)CC2=O)cc1` (stereo not given), with 3.74%.
In the case of `Fc1cc(F)c2nc(N3CCOCC3)sc2c1`, the inhibition is 0.504%.
Then `O=C(CCCn1c(=O)oc2ccccc21)Nc1cccnc1`, with -11.7%.
For `Cn1c(=O)c2c(nc(SCC(=O)Nc3ccccc3N3CCCCC3)n2C)n(C)c1=O`, the inhibition is -12.6%.
As for `O=C(Cc1ccccc1)n1nc(-c2ccccc2)nc1NCc1ccco1`, the figure is -11.6%.
For the molecule `COc1ccc(Cl)cc1NC(=O)c1oc(C)nc1C`, the inhibition was -1.12%.
Consider `O=C1CCCc2c1[nH]c1ccc(Br)cc21`, for which the inhibition is 5.28%.
In the case of `COCCN1C(=O)c2oc3c(C)cc(C)cc3c(=O)c2C1c1cccc(O)c1` (stereo not given), the inhibition was -0.703%.
On to `Cc1nc(Nc2ccc3c(c2)OCCO3)c2nnn(Cc3ccccc3Cl)c2n1`, for which the inhibition is -17.1%.

What is called inhibition is the relative decrease from the control value, in per cent.
